Laboratory results: PubChem BioAssay (NCATS)
Records with an inconclusive call do not appear. The source made the active and inactive calls. Calls follow the shape of the dose curve; as a rule, active = well fitted curve in the direction sought with a large enough effect; inconclusive = small, poorly fitted or top-dose-only effect, or another doubt; inactive = no such curve, though single readings can be large; an effect the other way counts as inactive or inconclusive.

Columns and labels:
[1] = Quantitative High-Throughput drug screen in 47 multiple myeloma cell lines against the NCATS MIPE library collection: Delta47_JCRB cell viability assay (AID 1918925; also: nearly all actives have a fitted effect of over 45% in size)
How it was run: (§1)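 Relative luminescence from CellTiter-Glo served as the viability signal, referenced to DMSO-treated (100%) and cell-free medium (0%) controls. Treatment lasted 48 hours at 37C with 500 cells per well.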

[2] = Quantitative High-Throughput drug screen in 47 multiple myeloma cell lines against the NCATS MIPE library collection: KHM11_PLB cell viability assay (AID 1918962); also: nearly all actives have a fitted effect of over 35% in size
How it was run: (§2)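 Steps: seed 500 cells per well; pin-transfer MIPE 4.0 library; incubate 48 h at 37C, 5% CO2, humidified; add CellTiter-Glo, 5 min room temperature; read luminescence.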

[3] = Quantitative High-Throughput drug screen in 47 multiple myeloma cell lines against the NCATS MIPE library collection: JJN3_DSMZ cell viability assay (AID 1918966; also: nearly all actives have a fitted effect of over 50% in size)
How it was run: as §1

[4] = Quantitative High-Throughput drug screen in 47 multiple myeloma cell lines against the NCATS MIPE library collection: H1112_PLB cell viability assay (AID 1918967; also: nearly all actives have a fitted effect of over 30% in size)
How it was run: as §1

[5] = Quantitative High-Throughput drug screen in 47 multiple myeloma cell lines against the NCATS MIPE library collection: Karpas25_ECACC cell viability assay (AID 1918968; also: nearly all actives have a fitted effect of over 35% in size)
How it was run: as §1

[6] = Quantitative High-Throughput drug screen in 47 multiple myeloma cell lines against the NCATS MIPE library collection: KMS27_JCRB cell viability assay (AID 1918970); details: KMS27 myeloma cells, CellTiter-Glo ATP viability, 48 h; viability (% of DMSO): at 45.8 µM (top of the series); also: nearly all actives have a fitted effect of over 30% in size
How it was run: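 Myeloma cells (500 per well) were exposed to MIPE 4.0 compounds for 48 h at 37 °C, 5% CO2; viability was read as ATP luminescence with CellTiter-Glo, normalized to DMSO-only (100%) and media-only (0%) wells.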

[7] = Quantitative High-Throughput drug screen in 47 multiple myeloma cell lines against the NCATS MIPE library collection: KMS20_JCRB cell viability assay (AID 1918973); also: nearly all actives have a fitted effect of over 45% in size
How it was run: as §1

[8] = Quantitative High-Throughput drug screen in 47 multiple myeloma cell lines against the NCATS MIPE library collection: ARP1_JJKsccF8 cell viability assay (AID 1918928; also: nearly all actives have a fitted effect of over 40% in size)
How it was run: (§3)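 CellTiter-Glo luminescence after 48 h exposure gives viability, scaled between DMSO-only (100%) and media-only (0%) controls. Library compounds are pinned onto 500 myeloma cells per well, incubated at 37C with 5% CO2.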

[9] = Quantitative High-Throughput drug screen in 47 multiple myeloma cell lines against the NCATS MIPE library collection: ARD_JJKsccE7 cell viability assay (AID 1918929)
How it was run: as §1

[10] = Quantitative High-Throughput drug screen in 47 multiple myeloma cell lines against the NCATS MIPE library collection: KMM1_JCRB cell viability assay (AID 1918960); also: nearly all actives have a fitted effect of over 30% in size
How it was run: as §3

[11] = Quantitative High-Throughput drug screen in 47 multiple myeloma cell lines against the NCATS MIPE library collection: JIM3_ECACC cell viability assay (AID 1918963; also: nearly all actives have a fitted effect of over 35% in size)
How it was run: as §2

[12] = Quantitative High-Throughput drug screen in 47 multiple myeloma cell lines against the NCATS MIPE library collection: INA6_PLB cell viability assay (AID 1918965; also: nearly all actives have a fitted effect of over 55% in size)
How it was run: (§4)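 CellTiter-Glo luminescence (ATP) after 48 h compound exposure, 37C/5% CO2; 500 cells/well; MIPE 4.0 approved/investigational drugs pinned in; DMSO = 100%, media only = 0% viability.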

[13] = Quantitative High-Throughput drug screen in 47 multiple myeloma cell lines against the NCATS MIPE library collection: Karpas620_DSMZ cell viability assay (AID 1918959); also: nearly all actives have a fitted effect of over 30% in size
How it was run: as §2

[14] = Quantitative High-Throughput drug screen in 47 multiple myeloma cell lines against the NCATS MIPE library collection: KMS12BM_JCRB cell viability assay (AID 1918971); also: nearly all actives have a fitted effect of over 35% in size
How it was run: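 Viability readout: CellTiter-Glo luminescence following 5 min room-temperature incubation with reagent. Prior exposure: 48 h, 37C, humidified 5% CO2, 500 cells per well.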

[15] = Quantitative High-Throughput drug screen in 47 multiple myeloma cell lines against the NCATS MIPE library collection: KMS12PE_JCRB cell viability assay (AID 1918972); also: nearly all actives have a fitted effect of over 30% in size
How it was run: as §4

[16] = Quantitative High-Throughput drug screen in 47 multiple myeloma cell lines against the NCATS MIPE library collection: AMO1_DSMZ cell viability assay (AID 1918927; also: nearly all actives have a fitted effect of over 30% in size)
How it was run: as §1

[17] = Quantitative High-Throughput drug screen in 47 multiple myeloma cell lines against the NCATS MIPE library collection: Karpas417_ECACC cell viability assay (AID 1918961); details: Karpas417 myeloma viability, CellTiter-Glo ATP luminescence, 48 h; viability (% of DMSO): at 45.8 µM (top of the series)
How it was run: as §4

[18] = Quantitative High-Throughput drug screen in 47 multiple myeloma cell lines against the NCATS MIPE library collection: JIM1_ECACC cell viability assay (AID 1918964)
How it was run: as §1

[19] = Quantitative High-Throughput drug screen in 47 multiple myeloma cell lines against the NCATS MIPE library collection: EJM_DSMZ cell viability assay (AID 1918926; also: nearly all actives have a fitted effect of over 30% in size)
How it was run: as §1

Measured: Potency
Potency is read from the fitted curve at half-maximal effect.

CNC(=O)[C@H](Cc1ccccc1)NC(=O)[C@H](CC(C)C)[C@H](CSc1cccs1)C(=O)NO
inactive: [2] | [6] | [7]
active: [1] 18.7 µM | [3] 18.7 µM | [4] 20.9 µM | [5] 16.6 µM

C[C@H]1COC2=C1C(=O)C(=O)c1c2ccc2c1CCCC2(C)C
inactive: [9] | [10]
active: [1] 14.8 µM | [8] 16.6 µM | [11] 23.5 µM | [12] 14.8 µM | [3] 18.7 µM | [5] 4.69 µM | [7] 10.5 µM

CO[C@@H]1C(N(C)C(=O)c2ccccc2)C[C@H]2O[C@]1(C)n1c3ccccc3c3c4c(c5c6ccccc6n2c5c31)C(=O)NC4=O (stereo partly specified)
inactive: [13] | [14]
active: [1] 1.87 µM | [9] 1.87 µM | [11] 6.62 µM | [12] 1.48 µM | [15] 1.66 µM | [7] 3.72 µM

Cc1ccc(S(=O)(=O)OCC(=O)Nc2ccc(C(=O)O)c(O)c2)cc1
active: [1] 16.6 µM | [11] 23.5 µM | [12] 13.2 µM | [3] 16.6 µM | [5] 20.9 µM
inactive: [16] | [9] | [13] | [10]

Cc1cc(C(C)Nc2ccccc2)c2nc(N3CCOCC3)cc(=O)n2c1 (stereo unspecified)
active: [1] 9.35 µM | [16] 18.7 µM | [2] 1.48 µM | [11] 14.8 µM | [12] 18.7 µM | [5] 4.18 µM | [15] 16.6 µM | [7] 10.5 µM
inactive: [3]

Cc1cc(-c2ncc(CC(=O)Nc3ccc(-c4cnccn4)cn3)cc2C)ccn1
active: [1] 14.8 µM | [16] 11.8 µM | [9] 9.35 µM | [2] 14.8 µM | [12] 10.5 µM | [3] 6.62 µM | [5] 10.5 µM | [14] 6.62 µM

CCC(=O)OCC(=O)[C@@]1(OC(=O)CC)[C@@H](C)C[C@@H]2[C@H]3CCC4=CC(=O)C=C[C@]4(C)[C@@]3(F)[C@@H](O)C[C@@]21C
active: [16] 9.35 µM | [9] 2.09 µM | [13] 2.35 µM | [17] 0.0935 µM | [18] 6.62 µM | [5] 0.118 µM | [6] 4.18 µM | [15] 10.5 µM
inactive: [1] | [2] | [4]

CCOC(=O)[C@@H](N)CCC(=O)N[C@@H](CSCc1ccccc1)C(=O)N[C@@H](C(=O)OCC)c1ccccc1
active: [1] 26.4 µM | [13] 14.8 µM | [12] 18.7 µM | [3] 26.4 µM | [5] 23.5 µM | [6] 23.5 µM
inactive: [8]

O=S(=O)(O)c1ccc2cc(N=Nc3cc(S(=O)(=O)O)c4cccnc4c3O)ccc2c1
inactive: [16] | [9] | [13] | [10] | [5] | [6] | [15]
active: [19] 16.6 µM | [8] 2.35 µM | [3] 18.7 µM

Oc1ccc(C=Cc2cc(O)cc(O)c2)cc1
inactive: [19] | [16] | [9] | [13] | [10] | [18] | [6] | [15]
active: [8] 13.2 µM | [5] 18.7 µM

O=C(Nc1ccc(OC(F)(F)F)cc1)c1sccc1NCc1ccnc2ccccc12
active: [1] 5.26 µM | [16] 23.5 µM | [13] 4.69 µM | [3] 9.35 µM | [5] 13.2 µM | [14] 14.8 µM | [15] 18.7 µM | [7] 3.72 µM
inactive: [2]

CCCC1OC2C[C@@H]3[C@H]4CCC5=CC(=O)C=C[C@]5(C)[C@H]4C(O)C[C@]3(C)[C@]2(C(=O)CO)O1 (stereo partly specified)
inactive: [16] | [13] | [12] | [4] | [6] | [15]
active: [19] 11.8 µM | [8] 0.469 µM | [9] 0.0118 µM | [5] 0.0132 µM | [14] 20.9 µM

CN[C@@H]1CN(c2ccc3c(=O)c(C(=O)O)cn(-c4nccs4)c3n2)C[C@@H]1OC
active: [1] 5.75 µM | [16] 0.812 µM | [2] 14.4 µM | [11] 14.4 µM | [12] 1.44 µM | [3] 8.12 µM | [4] 12.9 µM | [5] 5.12 µM | [14] 0.645 µM | [7] 6.45 µM
inactive: [9] | [13] | [15]

Cc1c(C(=O)Nc2ccc(N3C[C@@H](C)O[C@@H](C)C3)nc2)cccc1-c1ccc(OC(F)(F)F)cc1
active: [1] 4.69 µM | [16] 2.96 µM | [9] 0.935 µM | [13] 8.33 µM | [10] 1.18 µM | [17] 1.66 µM | [2] 6.62 µM | [3] 14.8 µM | [4] 7.43 µM | [5] 4.18 µM
inactive: [11]

C[C@H](c1ccc(F)cc1CCCC(=O)O)N(c1cc(F)ccc1F)S(=O)(=O)c1ccc(Cl)cc1
inactive: [16] | [13] | [6] | [15]
active: [1] 20.9 µM | [8] 0.935 µM | [11] 26.4 µM | [5] 20.9 µM | [14] 1.48 µM
